Test results reported in the supplement of paper PMC13380429.

Tests used:
[1] = system: Vero E6 infected with SARS-CoV-2; assay: morphology score (similarity to uninfected cells); higher = more like uninfected cells; details: 24 h
[2] = system: Vero E6 infected with SARS-CoV-2; assay: SARS-CoV-2 infection rate relative to infected DMSO; higher = more infection, active = 60 or less; details: 24 h

SMILES	morphology score [1]	SARS-CoV-2 infection rate [2]
O=C(NCCCN1CCOCC1)c1cnn2c(-c3ccccc3)cc(-c3ccccc3)nc12 [reversan] (10 µM)	0.226	98% (inactive)
O=C(O)c1ccccc1S [o-mercapto-benzoic-acid] (10 µM)	0.201	101% (inactive)
Cn1c(=O)c2c(ncn2CCOC(=O)C(C)(C)Oc2ccc(Cl)cc2)n(C)c1=O [etofylline-clofibrate] (10 µM)	-0.162	114% (inactive)
Cc1c(C(=O)N2CCOc3ccc(-c4ccc(N)nc4)cc3C2)ccc(S(C)(=O)=O)c1F (0.833333 µM)	-0.0918	110% (inactive)
CCC[C@@H]1C[C@@H](C(=O)N[C@@H]([C@H]2O[C@H](SC)[C@H](OP(=O)(O)O)[C@@H](O)[C@H]2O)[C@H](C)Cl)N(C)C1 [Clindamycin phosphate] (10 µM)	-0.0234	107% (inactive)
C=CC[C@@H]1/C=C(\C)C[C@H](C)C[C@H](OC)[C@H]2O[C@@](O)(C(=O)C(=O)N3CCCC[C@H]3C(=O)O[C@H](/C(C)=C/[C@@H]3CC[C@@H](O)[C@H](OC)C3)[C@H](C)[C@@H](O)CC1=O)[C@H](C)C[C@@H]2OC [tacrolimus] (10 µM)	0.199	93% (inactive)
N=C(N)NCCC[C@H](NC(=O)c1sccc1NS(=O)(=O)c1cccc2nsnc12)C(=O)O (10 µM)	0.0108	108% (inactive)
Nc1nccc(-c2c(-c3ccc(F)cc3)ncn2C2CCCCC2)n1 (0.833333 µM)	0.197	103% (inactive)
CC(C)C[C@H](NC(=O)[C@@H](O)[C@H](N)Cc1ccccc1)C(=O)O [ubenimex] (10 µM)	0.237	96% (inactive)
Cc1cc(-c2ccccc2)nnc1NCCN1CCOCC1 [minaprine] (10 µM)	0.145	103% (inactive)
Cc1cc(C#N)cc(C)c1Oc1nc(Nc2ccc(C#N)cc2)nc(N)c1Br [etravirine] (10 µM)	0.364	98% (inactive)
CCC(C(=O)O)c1ccc(CC(C)C)cc1 (stereo unspecified) [butibufen] (10 µM)	0.268	108% (inactive)
O=C(CCc1ccncc1)NNC(=O)N1Cc2ccccc2Oc2ccc(Cl)cc21 (10 µM)	-0.103	108% (inactive)
CCN(C(=O)c1c(O)c2c(Cl)cccc2n(C)c1=O)c1ccccc1 [laquinimod] (10 µM)	0.168	99% (inactive)
O=C(CCc1ccc(O)cc1)c1c(O)cc(O)cc1O[C@@H]1O[C@H](CO)[C@@H](O)[C@H](O)[C@H]1O [phlorizin] (10 µM)	0.166	112% (inactive)
O=C(NC1CCNCC1)c1n[nH]cc1NC(=O)c1c(Cl)cccc1Cl (10 µM)	-0.285	109% (inactive)
O=C1NC(c2ccccc2)(c2ccccc2)C(=O)N1COP(=O)(O)O [fosphenytoin] (10 µM)	-0.197	123% (inactive)
Oc1ccc2c(c1)CC[C@H](c1ccccc1)[C@@H]2c1ccc(OCCN2CCCC2)cc1 [lasofoxifene] (0.833333 µM)	0.106	97% (inactive)
O=C(Cc1ccccc1)Nc1nc2ccc(Cl)cc2c2nc(-c3ccco3)nn12 (10 µM)	-0.00361	110% (inactive)
Nc1ccn([C@H]2CC[C@@H](CO)O2)c(=O)n1 [zalcitabine] (10 µM)	0.0931	104% (inactive)

SMILES	morphology score [1]	SARS-CoV-2 infection rate [2]
OCCN1CCN(CCCN2c3ccccc3Sc3ccc(C(F)(F)F)cc32)CC1 [fluphenazine] (0.833333 µM)	-0.174	116% (inactive)
C[C@@H](O)[C@H]1C(=O)N2C(C(=O)O)=C(S[C@@H]3CN[C@H](CNS(N)(=O)=O)C3)[C@H](C)[C@H]12 [doripenem] (10 µM)	0.131	100% (inactive)
CC(C)c1ccc(C(=O)N=C(N)N)cc1S(C)(=O)=O [cariporide] (10 µM)	0.169	101% (inactive)
C[n+]1ccc(C(=O)NCc2ccccc2)cc1 [enisamium-iodide] (10 µM)	0.172	90% (inactive)
CNC(=O)c1c(-c2ccc(F)cc2)oc2cc(N(CCO)S(C)(=O)=O)c(C3CC3)cc12 [nesbuvir] (10 µM)	0.111	104% (inactive)
N#CC(c1ccnc(OCc2ccc(CN3CCOCC3)cc2)n1)c1nc2ccccc2s1 (stereo unspecified) (10 µM)	0.195	99.5% (inactive)
Ic1cncc(OC[C@@H]2CCN2)c1 (10 µM)	0.114	101% (inactive)
CN[C@@H]1[C@H](O[C@H]2[C@H](O[C@H]3[C@H](O)[C@@H](O)[C@H](NC(=N)N)[C@@H](O)[C@@H]3NC(=N)N)O[C@@H](C)[C@]2(O)CO)O[C@@H](CO)[C@H](O)[C@H]1O [dihydrostreptomycin] (10 µM)	-0.0119	114% (inactive)
NS(=O)(=O)c1cc2c(cc1Cl)NC(CC1CCCC1)NS2(=O)=O (stereo unspecified) [cyclopenthiazide] (10 µM)	0.129	100% (inactive)
c1coc(-c2nnc3sc(C4CCCCC4)nn23)c1 [cardionogen-1] (10 µM)	0.254	89% (inactive)
NS(=O)(=O)Cc1noc2ccccc12 [zonisamide] (10 µM)	0.165	95.5% (inactive)
O=C1OC2(c3ccccc31)c1cc(I)c(O)c(I)c1Oc1c2cc(I)c(O)c1I [erythrosine] (0.833333 µM)	0.0913	116% (inactive)
CCCc1ccc(C(=O)O)cc1 [4-propylbenzoic-acid] (10 µM)	0.187	95% (inactive)
CC(=O)O[C@]1(C(C)=O)CC[C@H]2[C@@H]3C[C@H](C)C4=CC(=O)CC[C@]4(C)[C@H]3CC[C@@]21C [medroxyprogesterone-acetate] (10 µM)	0.153	105% (inactive)
CC1CCc2cc(F)cc3c(=O)c(C(=O)O)cn1c23 (stereo unspecified) [flumequine] (10 µM)	-0.154	116% (inactive)
CC1OC2(CS1)CN1CCC2CC1 (stereo unspecified) [cevimeline] (10 µM)	0.0787	98% (inactive)
C[C@@H](CN(C)C)CN1c2ccccc2Sc2ccccc21 (racemic) [alimemazine] (0.833333 µM)	-0.144	105% (inactive)
Cc1cc(OI)c(C(C)C)cc1-c1cc(C(C)C)c(OI)cc1C [thymol-iodide] (10 µM)	-0.117	104% (inactive)
Cc1cc2c(C(C)C)c(O)c(O)c(C=O)c2c(O)c1-c1c(C)cc2c(C(C)C)c(O)c(O)c(C=O)c2c1O [gossypol] (0.833333 µM)	-0.0839	104% (inactive)
O=Nc1ccc(O)c2ncccc12 (10 µM)	-0.131	108% (inactive)

SMILES	morphology score [1]	SARS-CoV-2 infection rate [2]
COC(=O)c1cc(OC)c2c(c1-c1c(CO)cc(OC)c3c1OCO3)OCO2 [bicyclol] (10 µM)	0.199	88% (inactive)
CC(Cc1cccc(C(F)(F)F)c1)NCCOC(=O)c1ccccc1 (stereo unspecified) [benfluorex] (10 µM)	0.0298	104% (inactive)
CN1CCN(c2ccc(C(=O)Nc3n[nH]c4ccc(Cc5cc(F)cc(F)c5)cc34)c(NC3CCOCC3)c2)CC1 [entrectinib] (0.833333 µM)	0.134	96.5% (inactive)
Cc1ncc(NC(=O)c2ccc(CN3CCN(C)CC3)c(C(F)(F)F)c2)cc1Nc1nccc(-c2cccnc2)n1 [flumatinib] (10 µM)	0.306	25.5% (active)
COc1cc([C@@H]2c3cc4c(cc3[C@@H](O[C@@H]3O[C@@H]5CO[C@@H](C)O[C@H]5[C@H](O)[C@H]3O)[C@H]3COC(=O)[C@H]23)OCO4)cc(OC)c1OP(=O)(O)O [etoposide-phosphate] (10 µM)	0.101	94.5% (inactive)
Oc1ccc2c3c1O[C@H]1c4[nH]c5ccccc5c4C[C@@]4(O)[C@@H](C2)N(CC2CC2)CC[C@]314 [naltrindole] (10 µM)	-0.0968	106% (inactive)
CCCc1c2oc(C(=O)O)cc(=O)c2cc2c(=O)cc(C(=O)O)n(CC)c12 [nedocromil] (10 µM)	-0.0269	110% (inactive)
O=C(NCCN1CCC2(CC1)C(=O)NCN2c1cccc(F)c1)c1ccc(F)c(F)c1 (10 µM)	0.259	75.5% (inactive)
CC(C)[C@@H]1C(=O)N(S(C)(=O)=O)[C@@H]2CCN(C(=O)/C=C/CN3CCCCC3)[C@H]21 (10 µM)	0.0406	106% (inactive)
O=C(O)c1cc(=O)c2ccccc2o1 [chromocarb] (10 µM)	-0.133	106% (inactive)
Cc1c(NC(=O)c2cccnc2)c(=O)n(-c2ccccc2)n1C [nifenazone] (10 µM)	0.0329	102% (inactive)
Cn1cnc([N+](=O)[O-])c1Sc1ncnc2[nH]cnc12 [azathioprine] (10 µM)	0.172	95.5% (inactive)
O=S(=O)(c1cccc2cnccc12)N1CCCNCC1 [fasudil] (10 µM)	0.474	100% (inactive)
CCCN1CCN(c2ccc(C(=O)NC3(C(=O)NCC#N)CCCCC3)cc2)CC1 [balicatib] (10 µM)	0.59	46% (active)
Cc1cnc(CNC(=O)c2c(=O)c3ccc(N4CCCN(C)CC4)nc3n3c2sc2ccccc23)cn1 (0.833333 µM)	0.0323	109% (inactive)
O=C(O)CCc1c[nH]c2ccccc12 (10 µM)	0.0821	104% (inactive)
O=C1NC(=O)c2cc(Nc3ccc(F)cc3)c(Nc3ccc(F)cc3)cc21 (10 µM)	0.329	77.5% (inactive)
CC(C)(Sc1cc(C(C)(C)C)c(O)c(C(C)(C)C)c1)Sc1cc(C(C)(C)C)c(O)c(C(C)(C)C)c1 [probucol] (10 µM)	0.0913	100% (inactive)
